Test results as given in the supplement of paper PMC8728848.
Many of the other results were omitted from the sample, so the strongest signals are more common in it than they were.

Legend:
Assay in all cases: glycan array binding signal (z-score within array); higher = stronger binding
Conditions in all cases: glycan notation: IUPAC condensed, linker removed
[1] = tested on: Neu5Ac(a2-3)Gal(b1-4)GlcNAc(b1-3)Gal(b1-4)GlcNAc(b1-2)Man(a1-3)[Neu5Ac(a2-3)Gal(b1-4)GlcNAc(b1-3)Gal(b1-4)GlcNAc(b1-2)Man(a1-6)]Man(b1-4)GlcNAc(b1-4)GlcNAc
Procedure, shortened: (§1)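 Glycan array data were curated from 3228 arrays in the Consortium for Functional Glycomics database and kept only where the protein sequence was available. Glycan names were converted to IUPAC-condensed notation, and columns mapping to the same glycan were averaged. The binding signal is a within-array Z-score, averaged across arrays of the same protein sequence at different concentrations or buffers and across linkers. Negative Z-scores can be read as non-binding.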

[2] = tested on: Neu5Ac(a2-3)Gal(b1-4)GlcNAc(b1-3)Gal(b1-4)GlcNAc(b1-3)Gal(b1-4)GlcNAc(b1-2)Man(a1-3)[Neu5Ac(a2-3)Gal(b1-4)GlcNAc(b1-3)Gal(b1-4)GlcNAc(b1-3)Gal(b1-4)GlcNAc(b1-2)Man(a1-6)]GalNAc
Procedure, shortened: as §1

[3] = tested on: Neu5Ac(a2-3)Gal(b1-4)GlcNAc(b1-3)Gal(b1-4)GlcNAc(b1-3)GalNAc
Procedure, shortened: as §1

[4] = tested on: Neu5Ac(a2-3)Gal(b1-4)GlcNAc(b1-6)[Gal(b1-3)]GalNAc
Procedure, shortened: as §1

[5] = tested on: Neu5Ac(a2-3)Gal(b1-4)GlcNAc(b1-3)Gal(b1-4)GlcNAc(b1-3)Gal(b1-4)GlcNAc
Procedure, shortened: as §1

[6] = tested on: Neu5Ac(a2-3)Gal(b1-4)GlcNAc(b1-3)GalNAc
Procedure, shortened: as §1

[7] = tested on: Neu5Ac(a2-3)Gal(b1-4)GlcNAc(b1-3)Gal(b1-4)[Fuc(a1-3)]GlcNAc
Procedure, shortened: as §1

[8] = tested on: Neu5Ac(a2-3)Gal(b1-4)GlcNAc(b1-6)GalNAc
Procedure, shortened: as §1

[9] = tested on: Neu5Ac(a2-3)Gal(b1-4)GlcNAc6S
Procedure, shortened: as §1

[10] = tested on: Neu5Ac(a2-3)Gal(b1-4)GlcNAc(b1-3)Gal
Procedure, shortened: as §1

AgI/II Vhelical-GFP (Streptococcus mutans)
glycan array binding signal (z-score) [1]: 1.8 | glycan array binding signal (z-score) [2]: -0.031 | glycan array binding signal (z-score) [3]: 0.5 | glycan array binding signal (z-score) [4]: -0.273

BambL (Burhholderia ambifaria), Q0B4G1
glycan array binding signal (z-score) [5]: -0.313

SiiE (Salmonella typhimurium), A0A0H3NVH0
glycan array binding signal (z-score) [5]: -0.456 | glycan array binding signal (z-score) [6]: -1.98

LcI (Legionella pneumophila)
glycan array binding signal (z-score) [7]: -0.717 | glycan array binding signal (z-score) [8]: 3.79 | glycan array binding signal (z-score) [9]: -0.956

SpGH101 (Streptococcus pneumoniae), Q8DR60
glycan array binding signal (z-score) [10]: -0.209

Wza (Escherichia coli), P0A930
glycan array binding signal (z-score) [10]: 2.81

Epa22
glycan array binding signal (z-score) [9]: 0.274
